Screening data from PubChem BioAssay.
An excerpt weighted towards active compounds, which were near 19% of everything screened.
KB-3-1 cytotox: qHTS assay for MDR1-selective chemotherapeutics: Primary screen using the parental adenocarcinoma cell KB-3-1; KB-3-1 viability, CellTiter-Glo ATP luminescence, 72 h; Potency, µM (series often up to 46.1 µM), hits mostly cytotoxic; 1.4% of 400,000 active; note: nearly all actives have a fitted effect of over 60% in size
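Viability of parental KB-3-1 cells, measured by CellTiter-Glo luminescence, followed a 72 h incubation at 37 °C with pinned compounds in phenol-red-free DMEM containing 10% FBS.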
HT1080 IDH1KD tx: qHTS for induction of synthetic lethality in tumor cells producing 2HG: qHTS for the HT-1080-IDH1KD cell line. HT-1080 IDH1 knockdown viability, ATP luminescence, 48 h. Potency, µM (top dose mostly 46.1 µM), for the others: at the highest dose activity, negative = toxicity, actives largely listed as cytotoxic. 2% of 360,000 active. AID 686971, 2013;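 note: 0% = DMSO wells and -100% = cell-free medium wells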
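Using the IDH1-knockdown HT-1080 line run in the same batch and compound series as the NT line, viability after 48 h at 37 °C was determined by CellTiter-Glo luminescence and expressed as % activity.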
DT40 TDP1 CPT: qHTS for Inhibitors of human tyrosyl-DNA phosphodiesterase 1 (TDP1): qHTS in cells in presence of CPT | chicken DT40 Tdp1-/-;hTDP1 cells + 20 nM CPT, ATP luminescence, 48 h | Potency, µM (highest dose often 46.2 µM), for the others: at the highest dose activity change, negative = growth inhibition, usual class: inhibitors | 12% of 420,000 active; note: nearly all actives have a fitted effect of over 55% in size
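Chicken DT40 Tdp1-/- cells complemented with human TDP1, 400 cells/well, exposed to compounds plus 20 nM camptothecin for at least 48 h at 37 C; viability read as ATP content by CellTiter-Glo luminescence.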
KB-V1 MDR tox: qHTS assay for MDR1-selective chemotherapeutics: Primary screen using the drug-selected MDR subline cells KB-V1. AID 1347076, 2019. 3.4% of 400,000 active. Potency, µM (series often up to 46.1 µM), most hits filed as cytotoxic. KB-V1 MDR cells viability, CellTiter-Glo, 72 h; note: nearly all actives have a fitted effect of over 60% in size
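qHTS viability screen in drug-selected KB-V1 MDR cells: 72 h compound treatment at 37 degrees C, ATP luminescence end point.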
TDP1 cell noCPT: qHTS for Inhibitors of human tyrosyl-DNA phosphodiesterase 1 (TDP1): qHTS in cells in absence of CPT | DT40 Tdp1-/- hTDP1 cells, no CPT, ATP luminescence, 48 h | Potency, µM (highest dose often 46.2 µM), for the others: at the highest dose activity change, negative = growth inhibition, usual class: inhibitors | 15% of 420,000 active | AID 686978, 2013; note: nearly all actives have a fitted effect of over 55% in size
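Seeded 400 DT40-hTDP1 cells/well (vehicle DMSO, no 20 nM CPT); pinned compounds; ≥48 hr at 37 °C; CellTiter-Glo luminescence as viability measure.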
HT1080NT lethal: qHTS for induction of synthetic lethality in tumor cells producing 2HG: qHTS for the HT-1080-NT fibrosarcoma cell line; HT-1080-NT fibrosarcoma viability, CellTiter-Glo ATP luminescence, 48 h; Potency, µM (series often up to 46.1 µM), for the others: top-dose activity, negative = less viability, hits mostly cytotoxic; 1.6% of 360,000 active; AID 686970, 2013;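 note: NT is the 2HG producing partner of a matched IDH1 knockdown line; 0% = DMSO-treated cells and -100% = media-only wells without cells; nearly all actives have a fitted effect of over 55% in size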
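Fibrosarcoma NT cells, 750 per well in 5% FBS RPMI, were exposed to compound for 48 hours. Viability: CellTiter-Glo luminescence.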
Numbers without * were called inactive; i = inactive; ? = inconclusive; . = no result shown. Calls come from the whole dose curve; as a rule, active = well fitted curve in the direction sought with a large enough effect; inconclusive = small, poorly fitted or top-dose-only effect, or another doubt; inactive = no such curve, though single readings can be large; an effect the other way counts as inactive or inconclusive. Unless noted, % is set by controls: 0 for no effect and ±100 for the full control effect; potency is the fitted concentration of half-maximal effect.

SMILES	KB-3-1 cytotox	HT1080 IDH1KD tx	DT40 TDP1 CPT	KB-V1 MDR tox	TDP1 cell noCPT	HT1080NT lethal
CC1=NN(c2ccc(C)cc2C)C(=O)C1C(c1ccccc1O)C1C(=O)N(c2ccc(C)cc2C)N=C1C (stereo unspecified)	i	8%	7%	i	-1%	5%
COc1ccc(/C=C/c2noc(-c3ccccc3O)n2)cc1	i	-28%	6%	i	?	-2%
CCc1ccc(N=CC23c4ccccc4C(c4ccccc42)C2C(=O)N(c4ccc(OC)cc4)C(=O)C23)cc1 (stereo unspecified)	i	?	?	i	18µM*	?
COC(=O)C1CCN(C2=C(NS(=O)(=O)c3ccc(Cl)cc3)C(=O)c3ccccc3C2=O)CC1	?	?	?	i	-17%	?
COc1ccc(CCN2C(=O)C=CC2=O)cc1OC	i	6.5µM*	0.82µM*	?	1.3µM*	?
CS(=O)(=O)N1CCCC(C(=O)N2CCN(c3cccc(Cl)c3)CC2)C1 (stereo unspecified)	i	-3%	21µM*	i	?	-10%
Cc1cccc(NC(=O)C2CCN(S(=O)(=O)c3c(C)noc3/C=C/c3ccco3)CC2)n1	i	-3%	16µM*	i	23µM*	-6%
c1cc2c(cc1CN1CCN(C3CCCCCC3)CC1)OCO2	i	-4%	-17%	i	-1%	-1%
O=C(CC1C(=O)NCCN1Cc1ccc(F)c(F)c1)NCCCn1ccnc1 (stereo unspecified)	i	8%	0%	i	-2%	10%
CN(C(=O)c1cc2ccccc2oc1=O)C1(C)CCS(=O)(=O)C1 (stereo unspecified)	i	6%	0%	i	2%	2%
Cc1ccc(C)c(S(=O)(=O)c2cn(C)c3cc(N4CCCCC4C)c(F)cc3c2=O)c1 (stereo unspecified)	i	.	21µM*	i	21µM*	.
O=C(Cc1coc2ccc3ccccc3c12)NCc1ccccc1	i	?	?	?	?	?
O=C(NCc1ccccc1)N1CCC(Cc2ccccc2)CC1	i	-2%	?	i	?	-2%
CCc1cc(C(=O)N2CCCC(C(=O)c3cccc(OC(C)C)c3)C2)n(C)n1 (stereo unspecified)	i	-15%	16µM*	i	18µM*	-5%
Cc1cc(C)c(C#N)c(Sc2nc(C)c([N+](=O)[O-])c(C)c2C#N)n1	?	4.6µM*	3.7µM*	i	5.8µM*	16µM*
CC(=O)NC(c1ccc(F)c(F)c1)c1nc(-c2ccccc2C)cs1 (stereo unspecified)	i	-3%	?	i	?	-5%
COc1ccc2c(c1)CCc1c(C(=O)Nc3ccc(F)c(Cl)c3)noc1-2	i	.	-17%	?	-12%	.
COc1cc(SC#N)ccc1N=Cc1c(C)[nH]n(-c2ccc(C)cc2C)c1=O	i	-12%	21µM*	i	15µM*	1%
Cc1cccc(NC(=O)CSc2ncc(-c3ccc(Br)cc3)[nH]2)c1	i	.	23µM*	i	?	.
Cc1onc(-c2ccccc2)c1C(=O)Nc1ccc(NC(=O)c2c(-c3ccccc3)noc2C)cc1	i	4%	-2%	i	-19%	1%
Cc1ccccc1CC(=O)Nc1ccc(C(=O)N2CCCC2)cc1	i	0%	0%	i	2%	-10%
